Assay results reported in the supplement of paper PMC10849652.
Targets with a hit are over-represented here; the source holds about 7,900 in all. About 0.6% of all pairs of compound and target were hits.

compound: c1cn2cc(-c3ccc4cn[nH]c4c3)nc(Nc3ccc(N4CCOCC4)cc3)c2n1 [entospletinib]; test: log2 fold change, soluble protein after heating vs DMSO (PISA); higher = thermal stabilisation; K562 cells, 10 uM, 30 min; active = over 0.2 and 3.5 SD of the protein, either way, in both replicates (recomputed)
In short: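 Aliquots of K562 cells (2×10^6 cells/mL) treated with 10 μM compound for 30 min were heated for 3 min over 48°C-58°C. After pooling and extraction in PBS with 0.5% NP-40 at 4°C, soluble protein from a 21,000xg, 90 min spin was quantified by TMTpro 16plex LC-MS/MS with channel sums equalised. Thermal stability is expressed against control samples, from duplicates, as a log2 fold change.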

UniProt P60602, sequence (P60602 whole entry, looked up): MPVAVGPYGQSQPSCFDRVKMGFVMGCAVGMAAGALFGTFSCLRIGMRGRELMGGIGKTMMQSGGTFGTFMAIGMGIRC
UniProt O95716, sequence (O95716 whole entry, looked up): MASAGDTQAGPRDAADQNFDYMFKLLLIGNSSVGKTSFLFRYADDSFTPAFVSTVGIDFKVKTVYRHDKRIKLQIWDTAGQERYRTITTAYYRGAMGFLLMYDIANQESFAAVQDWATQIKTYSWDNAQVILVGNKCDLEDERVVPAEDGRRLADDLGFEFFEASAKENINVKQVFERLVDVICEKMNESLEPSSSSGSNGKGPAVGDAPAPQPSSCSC
UniProt Q96T23, sequence (Q96T23 whole entry, looked up): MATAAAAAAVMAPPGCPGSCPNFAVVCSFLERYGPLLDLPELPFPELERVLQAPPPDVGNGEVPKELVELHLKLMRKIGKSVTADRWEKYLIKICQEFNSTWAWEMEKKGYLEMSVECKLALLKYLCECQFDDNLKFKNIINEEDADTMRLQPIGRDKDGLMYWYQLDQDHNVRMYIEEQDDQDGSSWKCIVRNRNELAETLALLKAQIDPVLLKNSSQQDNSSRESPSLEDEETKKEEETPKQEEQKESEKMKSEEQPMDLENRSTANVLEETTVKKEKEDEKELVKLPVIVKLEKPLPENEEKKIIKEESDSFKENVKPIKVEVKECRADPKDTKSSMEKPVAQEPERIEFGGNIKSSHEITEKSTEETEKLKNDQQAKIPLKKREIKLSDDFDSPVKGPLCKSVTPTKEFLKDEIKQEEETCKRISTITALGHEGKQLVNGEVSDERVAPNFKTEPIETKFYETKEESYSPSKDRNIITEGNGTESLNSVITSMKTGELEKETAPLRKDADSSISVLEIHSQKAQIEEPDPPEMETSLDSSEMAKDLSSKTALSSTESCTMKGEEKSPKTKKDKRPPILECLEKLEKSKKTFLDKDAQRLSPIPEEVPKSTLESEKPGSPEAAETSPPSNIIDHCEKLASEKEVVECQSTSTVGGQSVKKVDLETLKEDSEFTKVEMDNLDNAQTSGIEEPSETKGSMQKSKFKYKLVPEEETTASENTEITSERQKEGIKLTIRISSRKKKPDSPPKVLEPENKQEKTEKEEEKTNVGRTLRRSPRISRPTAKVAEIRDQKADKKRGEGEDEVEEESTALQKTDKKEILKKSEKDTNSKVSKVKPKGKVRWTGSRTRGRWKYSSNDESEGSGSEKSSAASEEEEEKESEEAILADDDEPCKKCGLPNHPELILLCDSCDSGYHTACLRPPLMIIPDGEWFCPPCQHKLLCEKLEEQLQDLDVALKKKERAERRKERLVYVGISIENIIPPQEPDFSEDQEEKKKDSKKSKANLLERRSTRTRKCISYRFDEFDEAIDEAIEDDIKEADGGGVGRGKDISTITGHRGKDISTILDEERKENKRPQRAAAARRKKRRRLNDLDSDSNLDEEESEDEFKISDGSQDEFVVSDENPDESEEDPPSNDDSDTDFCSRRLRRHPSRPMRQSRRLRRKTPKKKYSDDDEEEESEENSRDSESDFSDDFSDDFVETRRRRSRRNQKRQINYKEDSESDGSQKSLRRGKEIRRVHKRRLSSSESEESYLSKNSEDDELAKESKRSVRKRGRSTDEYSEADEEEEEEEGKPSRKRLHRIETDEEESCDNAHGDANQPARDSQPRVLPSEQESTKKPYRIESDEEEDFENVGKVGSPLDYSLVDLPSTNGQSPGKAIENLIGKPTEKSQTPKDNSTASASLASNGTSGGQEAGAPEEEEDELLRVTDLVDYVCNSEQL
UniProt Q8N0T1, sequence (Q8N0T1 whole entry, looked up): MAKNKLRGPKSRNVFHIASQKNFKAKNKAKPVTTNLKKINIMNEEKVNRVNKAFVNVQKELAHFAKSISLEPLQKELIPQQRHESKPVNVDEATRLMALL
UniProt Q9H082, sequence (Q9H082 whole entry, looked up): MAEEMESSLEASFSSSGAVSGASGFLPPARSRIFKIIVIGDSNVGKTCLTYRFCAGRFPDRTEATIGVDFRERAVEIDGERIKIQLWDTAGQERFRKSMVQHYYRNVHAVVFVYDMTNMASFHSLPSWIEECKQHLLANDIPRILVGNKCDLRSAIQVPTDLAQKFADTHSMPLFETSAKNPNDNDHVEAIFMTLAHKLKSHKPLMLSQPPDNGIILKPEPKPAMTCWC
UniProt Q5TA31, sequence (Q5TA31 whole entry, looked up): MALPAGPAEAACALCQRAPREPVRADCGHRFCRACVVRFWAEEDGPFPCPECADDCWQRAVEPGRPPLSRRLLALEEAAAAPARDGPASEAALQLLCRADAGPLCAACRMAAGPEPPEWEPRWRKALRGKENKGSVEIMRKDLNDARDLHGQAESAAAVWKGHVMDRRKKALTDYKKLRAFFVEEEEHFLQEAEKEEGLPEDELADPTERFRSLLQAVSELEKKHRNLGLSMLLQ
UniProt Q8N122, sequence (Q8N122 whole entry, looked up): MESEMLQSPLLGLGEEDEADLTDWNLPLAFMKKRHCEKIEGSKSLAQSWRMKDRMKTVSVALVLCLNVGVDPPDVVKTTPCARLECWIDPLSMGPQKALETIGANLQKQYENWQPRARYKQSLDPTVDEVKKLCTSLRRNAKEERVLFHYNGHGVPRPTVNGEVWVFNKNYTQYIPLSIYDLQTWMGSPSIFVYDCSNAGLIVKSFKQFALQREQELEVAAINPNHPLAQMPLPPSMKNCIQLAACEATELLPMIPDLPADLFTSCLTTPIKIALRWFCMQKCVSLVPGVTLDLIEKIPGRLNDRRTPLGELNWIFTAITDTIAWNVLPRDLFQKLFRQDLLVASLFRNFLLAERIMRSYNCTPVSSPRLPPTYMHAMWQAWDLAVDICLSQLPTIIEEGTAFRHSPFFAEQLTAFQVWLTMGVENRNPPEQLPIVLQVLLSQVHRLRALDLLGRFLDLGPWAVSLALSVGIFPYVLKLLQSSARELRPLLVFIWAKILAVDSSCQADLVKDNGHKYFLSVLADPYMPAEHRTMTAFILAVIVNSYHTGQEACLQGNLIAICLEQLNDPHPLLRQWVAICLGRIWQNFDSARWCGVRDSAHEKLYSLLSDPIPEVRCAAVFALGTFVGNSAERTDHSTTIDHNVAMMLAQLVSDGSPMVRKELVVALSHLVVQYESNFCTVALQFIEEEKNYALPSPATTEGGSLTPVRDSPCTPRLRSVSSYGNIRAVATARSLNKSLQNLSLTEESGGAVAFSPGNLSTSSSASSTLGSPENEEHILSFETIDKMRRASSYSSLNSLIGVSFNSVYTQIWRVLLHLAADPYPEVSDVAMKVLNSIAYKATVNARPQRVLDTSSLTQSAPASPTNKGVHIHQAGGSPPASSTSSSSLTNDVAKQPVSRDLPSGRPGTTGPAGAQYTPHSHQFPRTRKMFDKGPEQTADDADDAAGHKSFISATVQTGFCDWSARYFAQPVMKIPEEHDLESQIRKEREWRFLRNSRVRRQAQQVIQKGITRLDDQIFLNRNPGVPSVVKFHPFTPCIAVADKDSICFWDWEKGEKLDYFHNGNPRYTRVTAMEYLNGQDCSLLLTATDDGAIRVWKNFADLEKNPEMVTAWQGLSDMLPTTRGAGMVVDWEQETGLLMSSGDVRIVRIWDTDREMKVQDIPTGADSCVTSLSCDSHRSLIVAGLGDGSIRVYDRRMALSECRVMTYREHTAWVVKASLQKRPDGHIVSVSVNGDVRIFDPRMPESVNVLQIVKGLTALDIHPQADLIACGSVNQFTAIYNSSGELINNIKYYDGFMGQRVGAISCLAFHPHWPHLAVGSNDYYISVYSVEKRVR
UniProt O95470, sequence (O95470 whole entry, looked up): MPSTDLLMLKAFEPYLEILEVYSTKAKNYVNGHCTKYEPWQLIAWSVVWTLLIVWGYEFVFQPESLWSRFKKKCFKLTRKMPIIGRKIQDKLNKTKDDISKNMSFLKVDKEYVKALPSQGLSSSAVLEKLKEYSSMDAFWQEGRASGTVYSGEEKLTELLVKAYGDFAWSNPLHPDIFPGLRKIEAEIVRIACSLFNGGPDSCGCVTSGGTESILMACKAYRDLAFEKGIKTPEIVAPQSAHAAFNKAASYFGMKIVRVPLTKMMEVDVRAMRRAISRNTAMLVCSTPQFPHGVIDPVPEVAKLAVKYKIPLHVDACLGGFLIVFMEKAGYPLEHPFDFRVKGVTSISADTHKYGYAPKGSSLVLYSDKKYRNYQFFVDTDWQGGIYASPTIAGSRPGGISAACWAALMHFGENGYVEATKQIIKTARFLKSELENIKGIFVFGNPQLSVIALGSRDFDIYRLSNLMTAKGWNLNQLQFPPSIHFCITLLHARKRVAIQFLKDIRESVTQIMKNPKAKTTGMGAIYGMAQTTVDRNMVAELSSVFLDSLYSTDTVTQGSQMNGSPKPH
UniProt Q15050, sequence (Q15050 whole entry, looked up): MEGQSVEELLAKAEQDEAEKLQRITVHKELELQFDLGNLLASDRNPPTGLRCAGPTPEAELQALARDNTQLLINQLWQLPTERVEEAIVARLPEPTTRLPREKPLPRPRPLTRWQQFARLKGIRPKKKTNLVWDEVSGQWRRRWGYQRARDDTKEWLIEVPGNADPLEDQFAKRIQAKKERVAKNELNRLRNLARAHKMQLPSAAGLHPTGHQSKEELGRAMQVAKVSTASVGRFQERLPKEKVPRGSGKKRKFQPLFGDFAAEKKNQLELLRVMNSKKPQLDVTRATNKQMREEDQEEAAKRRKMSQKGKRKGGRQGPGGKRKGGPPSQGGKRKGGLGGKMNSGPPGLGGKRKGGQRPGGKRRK
UniProt Q9H6H4, sequence (Q9H6H4 whole entry, looked up): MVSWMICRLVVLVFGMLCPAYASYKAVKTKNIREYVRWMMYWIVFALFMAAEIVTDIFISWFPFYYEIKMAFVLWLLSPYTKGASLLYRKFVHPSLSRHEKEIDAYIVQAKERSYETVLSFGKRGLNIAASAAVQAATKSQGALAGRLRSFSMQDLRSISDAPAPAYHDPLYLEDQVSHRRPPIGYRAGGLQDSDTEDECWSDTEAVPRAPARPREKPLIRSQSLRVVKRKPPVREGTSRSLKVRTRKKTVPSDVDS
UniProt P35244, sequence (P35244 whole entry, looked up): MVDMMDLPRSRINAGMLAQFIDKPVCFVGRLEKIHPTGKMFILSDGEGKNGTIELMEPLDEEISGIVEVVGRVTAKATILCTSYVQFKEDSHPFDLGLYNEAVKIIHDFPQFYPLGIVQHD

log2 fold change, inactive:
SIK3 (UniProt H0Y4E8) 0.021
SERINC3 (UniProt Q13530) 0.01
SCYL3 isoform 2 (UniProt Q8IZE3) -0.09
RAB33B (UniProt Q9H082) -0.018
RPA3 (UniProt P35244) -0.02
RPS6KA5 (UniProt O75582) -0.094
RALA (UniProt P11233) -0.026
SDHC (UniProt Q99643) 0.032
SCAF8 isoform 2 (UniProt Q9UPN6) -0.042
RELA (UniProt Q04206) -0.062
SHROOM2 (UniProt Q13796) -0.173
RALGPS2 (UniProt Q86X27) -0.153
SEC23IP (UniProt Q9Y6Y8) -0.06
RRP12 (UniProt Q5JTH9) -0.132
SEH1L isoform 1 (UniProt Q96EE3) 0.007
SLBP (UniProt Q14493) -0.101
RAC3 (UniProt P60763) 0.071
RHOXF2 (UniProt Q9BQY4) 0.062
RPS6KA2 isoform 2 (UniProt Q15349) 0.013
SEPTIN5 (UniProt Q99719) -0.011
SEC23A (UniProt Q15436) 0.106
RSF1 (UniProt Q96T23) 0.052
SH3PXD2B (UniProt A1X283) -0.131
SESN2 (UniProt P58004) 0.167
RAB3D (UniProt O95716) 0.004
RNF187 (UniProt Q5TA31) 0.027
SGPL1 (UniProt O95470) -0.017
SAAL1 (UniProt Q96ER3) 0.093
ROMO1 (UniProt P60602) 0.045
RBIS (UniProt Q8N0T1) -0.031
RPTOR (UniProt Q8N122) -0.048
RRS1 (UniProt Q15050) 0.066
RAB3IL1 (UniProt Q8TBN0) 0.005
RBM27 (UniProt Q9P2N5) 0.054
REEP4 (UniProt Q9H6H4) 0.055
RPS13 (UniProt P62277) 0.148
RDH11 (UniProt Q8TC12) 0.082
